The supplement of paper PMC3334620
Over roughly 33,000 sequences, “E-score (-0.5 to 0.5)” has its median near -0.013; the highest 2% begin near 0.3. The entries come from a sample that favours the highest values as a whole.

molecular target: T1, Msn1 (UniProt P22148); test: PBM E-score (8-mer binding enrichment) (E-score (-0.5 to 0.5)); higher = stronger / more preferred TF binding; settings: protein concentration: 200 nM; construct: GST-full length
T1 sequence: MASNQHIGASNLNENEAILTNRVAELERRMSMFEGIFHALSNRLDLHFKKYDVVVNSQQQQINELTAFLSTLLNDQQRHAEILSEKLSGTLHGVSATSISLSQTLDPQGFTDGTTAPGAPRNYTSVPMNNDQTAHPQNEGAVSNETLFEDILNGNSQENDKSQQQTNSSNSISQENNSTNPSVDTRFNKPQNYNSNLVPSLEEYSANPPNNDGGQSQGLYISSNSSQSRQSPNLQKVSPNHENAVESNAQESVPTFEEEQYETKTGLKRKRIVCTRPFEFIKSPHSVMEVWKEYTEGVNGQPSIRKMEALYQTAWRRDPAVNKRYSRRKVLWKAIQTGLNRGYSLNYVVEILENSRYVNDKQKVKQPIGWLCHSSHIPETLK
Protocol: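 Universal 'all 10-mer' protein binding microarrays (Agilent AMADID 015681) probed with GST-tagged S. cerevisiae TFs (full-length or DBD) made by in vitro transcription/translation (PURExpress), about 100-200 nM. Bound TF was detected with fluorescent anti-GST. Each ungapped 8-mer (which stands for itself and its reverse complement) is scored by the PBM enrichment score (E-score), a modified Wilcoxon-Mann-Whitney statistic from -0.5 to +0.5, computed with the Universal PBM Analysis Suite. Scale: above 0.35 generally sequence-specific binding.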

Row | Sequence | PBM E-score
1 | CACCTTCG | -0.0896
2 | CTCAGGAC | 0.243
3 | ATTAGCAA | 0.22
4 | CAATGTCG | 0.323
5 | CTCTGTCC | 0.34
6 | TCCTTGCA | 0.0515
7 | CACATGTC | 0.431
8 | AAATTAAA | 0.355
9 | CAGACATG | 0.26
10 | AGGGTTTG | -0.0242
11 | ATGTCACC | 0.303
12 | AGTAACGC | -0.119
13 | GAAATGGA | -0.0913
14 | GGTCTAAA | -0.0883
15 | CCCAGGAC | 0.0729
16 | ATCTATCC | -0.0249
17 | CCGGGATA | 0.101
18 | CATGTCGG | 0.224
19 | CACAGGAA | 0.0261
20 | ACAACATG | 0.0414
21 | CGATAACC | 0.0193
22 | ACAGGACG | 0.0345
23 | CGACAACA | 0.204
24 | AGGGACGG | -0.35
25 | AGTGTCCC | 0.375

Row | Sequence | PBM E-score
26 | GTGAGAAA | 0.124
27 | CTACGACA | 0.311
28 | TCTAGACA | 0.332
29 | ACCTGTCT | 0.0544
30 | CAAATTTC | 0.184
31 | CTTTGCTA | -0.0573
32 | AGATTTTG | 0.0738
33 | ACACATAA | 0.217
34 | CCGACTGC | -0.00611
35 | GCACAAGA | -0.0415
36 | AGGACAGA | 0.437
37 | CGATGACG | -0.158
38 | ACGTGAAA | 0.119
39 | ATACATAT | 0.264
40 | CCACTGGA | -0.216
41 | GAGGACAC | 0.398
42 | ATGACAAC | 0.311
43 | ACGGACCC | -0.221
44 | GGGGACAA | 0.456
45 | ACCTTCTC | -0.183
46 | TTGCCAAA | -0.0227
47 | ACATATTA | 0.351
48 | CCTGTCTA | 0.143
49 | CCCCAATA | -0.122
50 | ATATATTG | -0.172

Row | Sequence | PBM E-score
51 | ATTGTCGG | 0.318
52 | AATCCTTA | -0.134
53 | ACGGGACT | 0.0899
54 | TAATGACA | 0.307
55 | TTTACAAA | 0.12
56 | CACTGGGA | 0.131
57 | ATGTTCAA | 0.185
58 | ATATTTTC | 0.226
59 | AGGCGGTG | -0.217
60 | CCCTAAAC | -0.171
61 | GTACAATA | 0.332
62 | ATCGTCTA | 0.0246
63 | GTTGTCTA | 0.165
64 | ACTGTCGC | -0.134
65 | GCATGTAC | 0.291
66 | CGTCTTAA | 0.0585
67 | CTATTCTC | -0.0396
68 | AGACATTC | 0.445
69 | TCCGACAA | 0.372
70 | ATTCCGGA | 0.313
71 | AAATGTGT | 0.292
72 | AACATGTG | 0.0694
73 | ATAATGTC | 0.427
74 | AGACCCTG | -0.165
75 | CTGAGAAG | -0.24

Row | Sequence | PBM E-score
76 | CTCGGACC | 0.165
77 | CGGTCCTA | -0.185
78 | GGATGGAC | 0.178
79 | ACGACAAG | 0.0652
80 | GCTTGAAC | 0.187
81 | TACGGAAA | 0.17
82 | CTGTGACC | -0.115
83 | AGCACCAA | 0.0195
84 | CACAATTA | 0.128
85 | ACAAGACG | 0.0049
86 | GGGTCCAA | -0.104
87 | ACGACTCC | -0.181
88 | GACAAGCA | 0.278
89 | CGTGTACA | 0.277
90 | AATCTGGT | 0.0578
91 | AGCACATG | -0.0192
92 | GACAGGAA | 0.323
93 | CGCTAGGA | -0.0538
94 | AAAAATAG | 0.189
95 | CTGGGGTC | -0.217
96 | ATCCTAAC | 0.0664
97 | CCGAGACA | 0.319
98 | AATAGACA | 0.259
99 | CTGTACAA | 0.161
100 | GTTTAAAA | 0.0898

Row | Sequence | PBM E-score
101 | TAGATTCA | -0.192
102 | CTGTACCC | -0.0861
103 | ATGTCCCA | 0.485
104 | ACGGGACA | 0.384
105 | CGCGTGTC | 0.344
106 | AGACAAAT | 0.482
107 | AACATGTT | -0.0343
108 | GCATGGAC | 0.268
109 | ACTAGCTG | 0.0299
110 | AGATTGCC | -0.0449
111 | CTGCTCAA | 0.0116
112 | CGCCAGCG | -0.278
113 | TCAGGAAA | 0.0903
114 | GATCCGGA | 0.0679
115 | GAAATGTC | 0.487
116 | CGACATGC | 0.218
117 | CCGGACAC | 0.288
118 | GATGTCCC | 0.462
119 | GGTTTGTA | 0.0228
120 | ACTGTTAC | -0.0545
121 | CAAATGTC | 0.471
122 | GGGTCCGA | -0.115
123 | GAGGGACC | -0.268
124 | GTGTCGCA | 0.0382
125 | ATCGCCTC | -0.0571

Row | Sequence | PBM E-score
126 | TATTGAGA | 0.208
127 | TGGTACAA | 0.386
128 | AGTACAAT | 0.29
129 | AATTTCCT | 0.0244
130 | ATTATGTC | 0.367
131 | TAGGACTA | 0.257
132 | ATAAAGTG | 0.154
133 | ACAAAAGA | 0.27
134 | CCACAAAA | 0.0569
135 | ACTTTGTA | 0.129
136 | TCAGACCA | -0.0852
137 | GTTGTCCA | 0.381
138 | ACCGAGAA | 0.149
139 | ACAGCCTG | -0.0349
140 | AGGGACCT | -0.0323
141 | CAAGAAAG | 0.0067
142 | AACCACAA | 0.042
143 | GCAAATGC | -0.113
144 | ACGCTAAT | -0.223
145 | CTTCACTA | -0.0698
146 | CCGGACAG | 0.227
147 | ATGTGCTC | 0.0447
148 | ACGGGCGG | -0.141
149 | CGGACACC | 0.112
150 | AGACAGAA | 0.00949

Row | Sequence | PBM E-score
151 | GGACATCA | 0.396
152 | ATGGACAC | 0.437
153 | ACATGCGT | 0.0734
154 | ATCCTAAA | -0.0285
155 | CAGGACAA | 0.481
156 | TAATGAAA | 0.226
157 | GCAGTAGC | -0.289
158 | ATGTCTCG | 0.333
159 | CCCTAGTA | -0.0771
160 | AGACAAAA | 0.437
161 | CGAGTTGA | 0.0114
162 | CGCTACAC | -0.231
163 | ACATGTTG | 0.235
164 | AAGGGCAG | -0.102
165 | GACAAATC | 0.473
166 | TTAGAAAA | 0.109
167 | ACTTGGCT | -0.176
168 | GCATTGAA | -0.0579
169 | GCAAGAAA | 0.0128
170 | AGAGCGAA | -0.00578
171 | AATCTAAG | 0.00698
172 | TCAGTTCA | -0.039
173 | CCTTGTCG | 0.0372
174 | CCACTTAC | -0.133
175 | GCGGGGCA | -0.147
